Reference: PubChem BioAssay (NCI)
The panel holds about 83,000 compounds, 20% with a hit somewhere; the sample as a whole holds those more often.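 A percent growth of 40 corresponds to 60% growth inhibition; 0 means no net growth; -100 means all cells died. Active threshold: below 10.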 Activity calls are given as the source filed them.

How the values were obtained:
Experiment in all cases: NCI-60 one-dose screen, 48 h (100 = growth as untreated, 0 = no growth, -100 = all killed)
Settings in all cases: 10 µM unless noted
[1] = test system: NCI-H23 lung
[2] = test system: NCI-H226 lung
[3] = test system: NCI-H322M lung
[4] = test system: HOP-62 NSCLC
[5] = test system: NCI-H460 lung
[6] = test system: HOP-92 NSCLC
[7] = test system: NCI-H522 lung
[8] = test system: 786-0 renal
[9] = test system: COLO 205 colon
[10] = test system: DU-145 prostate
[11] = test system: K-562 leukemia
[12] = test system: MALME-3M melanoma
[13] = test system: MDA-MB-231 breast
[14] = test system: RXF 393 renal
[15] = test system: SF-268 CNS
[16] = test system: SF-295 CNS
[17] = test system: SF-539 CNS
[18] = test system: UACC-257 melanoma
[19] = test system: M14 melanoma
[20] = test system: A549/ATCC NSCLC

Measured: growth

CCC(C)[C@H](NC(=O)NC(=O)NC(=O)CI)C(=O)OC (some centres undefined)
inactive: [1] 82.3% | [2] 86.7% | [3] 106% | [4] 87.9% | [5] 95.6% | [9] 10.8% | [10] 108% | [13] 46.8% | [14] 85.3% | [15] 94.3% | [16] 89.4% | [17] 91.5% | [18] 85% | [19] 71.2%
active: [6] -34.4% | [7] -86.5% | [8] -50.3% | [11] 6.27% | [12] -44.9%

O=C(CSc1nc2ccc([N+](=O)[O-])cc2[nH]1)Nc1cccc(Cl)c1
active: [1] -2.48% | [6] -27.9% | [7] 4.64% | [12] 2.51%
inactive: [2] 12.9% | [3] 62.4% | [4] 35% | [5] 25.3% | [20] 28.9% | [8] 28.6% | [9] 26.4% | [10] 36.3% | [11] 16.4% | [13] 41.1% | [14] 44.5% | [15] 24.3% | [16] 21.7% | [17] 45.2% | [18] 15% | [19] 29.4%

COc1ccc(/C=C(/C2=NCCN2)n2ccc3ccccc32)cc1
inactive: [1] 100% | [2] 81.5% | [3] 92% | [4] 97.1% | [5] 93.1% | [6] 56.7% | [7] 85.9% | [20] 99.8% | [8] 88.8% | [9] 83.9% | [10] 96.2% | [11] 84.3% | [12] 87% | [13] 89.5% | [14] 77.9% | [15] 79.3% | [16] 85.8% | [17] 92.7% | [18] 94.3% | [19] 86.2%

CC(C)CCSc1nc(N)nc2nc[nH]c12
inactive: [1] 104% | [2] 96.7% | [3] 143% | [4] 102% | [5] 96.8% | [6] 76.4% | [7] 79.9% | [8] 95.9% | [9] 102% | [10] 107% | [11] 81.7% | [12] 250% | [13] 106% | [14] 106% | [15] 108% | [16] 132% | [17] 87.4% | [18] 113% | [19] 91.6%

O=[N+]([O-])c1cccc(/C=C/c2ccc3ccccc3n2)c1
inactive: [1] 85.8% | [2] 82.9% | [3] 74.3% | [4] 55.5% | [5] 77.1% | [6] 66.6% | [7] 47.5% | [8] 70.4% | [9] 91.7% | [10] 71.4% | [11] 94.7% | [12] 68.5% | [13] 45.7% | [14] 62.1% | [15] 72.9% | [16] 53.2% | [17] 78.1% | [18] 74.8% | [19] 82.3%

CCOC(=O)c1sc2nc(-c3cc(OC)c(OC)c(OC)c3)nc(N3CCOCC3)c2c1C
inactive: [1] 27.6% | [2] 44.7% | [3] 48.2% | [4] 77.1% | [5] 17.5% | [7] 12.1% | [8] 51.8% | [9] 26.5% | [10] 48.3% | [11] 24.2% | [13] 44.9% | [14] 32.3% | [15] 40.1% | [16] 40.3% | [17] 50.4% | [18] 51.7% | [19] 38.4%
active: [6] -15% | [12] 9.78%

O=C(O)c1cn(C2CC2)c2cc(N3CCN(Cc4cc(Cl)ccc4O)CC3)c(F)cc2c1=O
inactive: [1] 78.8% | [2] 82.8% | [3] 77.9% | [4] 64.1% | [5] 52% | [6] 59.9% | [7] 67.5% | [8] 85.1% | [9] 75.7% | [10] 95.2% | [11] 46.5% | [12] 80.7% | [13] 71.3% | [14] 60.2% | [15] 75.8% | [16] 34.3% | [17] 74% | [18] 80.7% | [19] 59.2%

O=C(Nc1cccc2cccnc12)c1cc(C(=O)c2ccc(Cl)cc2)n2ccc(-c3ccncc3)cc12
inactive: [1] 102% | [2] 91% | [3] 95.7% | [4] 88.3% | [5] 98% | [6] 83.9% | [7] 88.8% | [8] 103% | [9] 111% | [10] 106% | [11] 113% | [12] 90.7% | [13] 110% | [14] 104% | [15] 97.8% | [16] 98.9% | [17] 99.7% | [18] 97.7% | [19] 96.1%
